Molecules are shown by their SMILES. Results filed as inconclusive are left out. Activity calls are given as the source filed them. The call rests on the fitted dose curve.
Potency means the concentration at half of the fitted maximal effect.

A short description of this assay: Cell Viability - BJ (AID 421).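 Further: cells exposed to compound for 40 hours at 37 °C before readout.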 As to conditions: BJ fibroblast viability, qHTS. The source says:
NIH Chemical Genomics Center [NCGC]
NIH Molecular Libraries Screening Centers Network [MLSCN]
National Institutes of Environmental Health Sciences [NIEHS]
National Toxicology Program [NTP]
We have developed a 1536-well cell-based assay for quantitative high throughput screening (qHTS) against a number of cell lines to determine in vitro cytotoxicity of small molecules. This particular assay uses the BJ cell line from ATCC which is derived from normal human foreskin fibroblasts.
NCGC Assay Protocol Summary:
The CellTiter-Glo luminescent cell viability assay (Promega) is a homogeneous method to measure the number of viable cells in culture. The end point readout of this assay is based on quantitation of intracellular ATP, an indicator of metabolic activity, using the luciferase reaction. Luciferase catalyzes the oxidation of beetle Luciferin to oxyluciferin and light in the presence of ATP. The luminescent signal is proportional to amount of ATP present.
Using the CellTiter-Glo luminescent cell viability assay, the amount of cellular ATP was measured in the BJ cell line with complete culture medium following compound treatment for 40 hours. The assay was performed in opaque white Kalypsys 1536-well plates. In the screen, tamoxifen and doxorubicin were used as positive controls. Library compounds were measured for their ability to cause acute toxicity in the cell line, as reflected by a decrease in intracellular ATP levels, in a concentration-dependent manner. Data were normalized to the controls for basal activity (DMSO only) and 100% inhibition (100 uM tamoxifen). AC50 values were determined from concentration-response data modeled with the standard Hill equation.
qHTS protocol fo CellTiter Glo BJ cellular assay
[Step] [Parameter] [Value] [Description]
1. Reagent; 5 uL; 1500 BJ cells/well
2. Time; 5 hr; 37 °C incubation
4. Controls; 23 nL; Tamoxifen 0.34 uM to 100 uM & Doxorubicin 0.02 nM to 100 uM
5. Time; 40 hr; 37 °C incubation
6. Reagent; 5 uL; CellTiter Glo reagent
7. Time; 20 min; Room Temperature
8. Detection; Luminescence; Viewlux plate reader
Keywords: cell viability, cytotoxicity, BJ cell line, luminescence, NTPHTS, NTPHTS_NCGC, NIEHS, EPA, DSSTox, MLSMR, MLSCN, NIH Roadmap, qHTS, NCGC
For `Brc1cc(Br)c(Oc2cc(Br)c(Br)cc2Br)cc1Br`, the Potency was > 92 µM (inactive).

Turning to `O=C(O)c1ccc([N+](=O)[O-])cc1`, the Potency is > 92 µM (inactive).

Turning to `c1ccc2c(c1)ccc1ccccc12`, the Potency was > 92 µM (inactive).

On to `CC(/C=C/C=C(C)/C=C/C(=O)O)=C\C=C\C=C(C)\C=C\C=C(C)\C=C\C(=O)O`, for which the Potency is > 92 µM (inactive).

Regarding `c1ccc(SCCSc2ccccc2)cc1`, the Potency was > 92 µM (inactive).

With `CC(=O)Nc1cccc(C)c1`, the Potency is > 92 µM (inactive).

On to `O=C(O)/C=C/c1ccc(/C=C/C(=O)O)cc1`, for which the Potency is > 92 µM (inactive).

With `CN(C)c1ccc(Cc2ccc(N(C)C)cc2)cc1`, the Potency was > 92 µM (inactive).

For `CCCCCCCCOc1ccc(C(=O)O)cc1`, the Potency is > 92 µM (inactive).

In the case of `Brc1ccc(-c2ccccc2)cc1`, the Potency is > 92 µM (inactive).

With `O=[N+]([O-])c1ccccc1Nc1ccccc1`, the Potency is > 92 µM (inactive).

In the case of `Cc1cccnc1`, the Potency was > 92 µM (inactive).

As to `Nc1cc(C(=O)O)c(O)c(S(=O)(=O)O)c1`, the Potency is > 92 µM (inactive).

Consider `CCCCOC(=O)COc1ccc(Cl)cc1Cl`, for which the Potency is > 92 µM (inactive).

As to `CC(C)(C)C(=O)C1C(=O)c2ccccc2C1=O`, the Potency was > 92 µM (inactive).

As to `C=C1CC[C@H](O)C/C1=C/C=C1\CCC[C@]2(C)[C@@H]([C@H](C)CCCC(C)C)CC[C@@H]12`, the Potency is 61.2 µM (active).

In the case of `Nc1ccc(N=Nc2ccccc2)c(N)c1`, the Potency was > 92 µM (inactive).

Regarding `CCNC(=S)NCC`, the Potency was > 92 µM (inactive).

Turning to `C=C(C#N)C(=O)OCC`, the Potency was > 92 µM (inactive).

As for `c1ccc2ncccc2c1`, the Potency is > 92 µM (inactive).

On to `CCCCC(CC)COP(=O)(OCC(CC)CCCC)OCC(CC)CCCC` (stereo not given), for which the Potency was > 92 µM (inactive).

For the molecule `CC1=C(/C=C/C(C)=C/C=C/C(C)=C/C=O)C(C)(C)CCC1`, the Potency was 35.2 µM (active).

As for `COc1ccc(C)cc1N`, the Potency is > 92 µM (inactive).

As to `O=C(Cl)c1ccc([N+](=O)[O-])cc1`, the Potency is > 92 µM (inactive).

Consider `Oc1c(Cl)cc(Cl)c(Cl)c1Cl`, for which the Potency is > 92 µM (inactive).

Regarding `Cc1cc2nc(N)sc2cc1C`, the Potency was > 92 µM (inactive).

For `Nc1cnn([C@@H]2O[C@H](CO)[C@@H](O)[C@H]2O)c(=O)n1`, the Potency is > 92 µM (inactive).

With `C=CC(=O)CC`, the Potency was > 92 µM (inactive).

For the molecule `CCCC(=O)OC(=O)CCC`, the Potency was > 92 µM (inactive).

With `CC(=O)OC(C(=O)c1ccccc1)c1ccccc1` (stereo not given), the Potency is > 92 µM (inactive).

Take `COc1ccc([N+](=O)[O-])cc1N`: the Potency was > 92 µM (inactive).

For the molecule `C1CCCNCC1`, the Potency is > 92 µM (inactive).

For `C/C=C/C=C/C=O`, the Potency is > 92 µM (inactive).

For `CCc1ccc(C(c2ccc(CC)cc2)C(Cl)Cl)cc1`, the Potency was > 92 µM (inactive).

For the molecule `C=Cc1cccc(C)c1`, the Potency was > 92 µM (inactive).

With `Cc1ccccc1OCC1CO1` (stereo not given), the Potency is > 92 µM (inactive).

As for `Nc1ccc2c(c1)C(=O)c1ccccc1C2=O`, the Potency is > 92 µM (inactive).

For the molecule `CC/C=C/C/C=C/C/C=C/CCCCCCCC(=O)OCC`, the Potency was > 92 µM (inactive).

As to `Cc1cc(=O)oc2cc(O)cc(O)c12`, the Potency is > 92 µM (inactive).

For the molecule `COc1cc(-c2ccc(N=C=O)c(OC)c2)ccc1N=C=O`, the Potency is > 92 µM (inactive).

Source of the values: PubChem BioAssay (NCATS).
